# Laboratory results published in the supplement of paper PMC8728848.
# Many of the other results were omitted from the sample, so the strongest signals are more common in it than they were.
# B1: SAOUHSC 02783 (Staphylococcus aureus), Q5HD69 (protein)
# chain: MIHSKKLTLGICLVLLIILIVGYVIMTKTNGRNAQIKDTFNQTLKLYPTKNLDDFYDKEGFRDQEFKKGDKGTWIVNSEMVIEPKGKDMETRGMVLYINRNTRTTKGYYFISEMTDDSNGRPKDDEKRYPVKMEHNKIIPTKPLPNDKLKKEIENFKFFVQYGNFKDINDYKDGDISYNPNVPSYSAKYQLNNDDYNVQQLRKRYDIPTKQAPKLLLKGDGDLKGSSVGSRSLEFTFVENKEENIYFTDSVQYTPSEDTRYESN
# Assays:
# Test in all cases: glycan array binding signal (z-score within array); higher = stronger binding
# Settings in all cases: glycan notation: IUPAC condensed, linker removed
# [1] = biological target: Fuc(a1-2)Gal(b1-3)GlcNAc(b1-2)Man(a1-3)[Fuc(a1-2)Gal(b1-3)GlcNAc(b1-2)Man(a1-6)]Man(b1-4)GlcNAc(b1-4)[Fuc(a1-6)]GlcNAc
# Procedure, shortened: (§1)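 Glycan array data came from 3228 arrays in the Consortium for Functional Glycomics database, and only arrays with an available protein sequence were kept. Glycan names were put into IUPAC-condensed notation, and columns mapping to the same glycan were averaged. The binding signal is a within-array Z-score, averaged across arrays of one protein sequence run at different concentrations or buffers and across linkers. A negative Z-score can be read as non-binding.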
# [2] = biological target: Fuc(a1-2)Gal(b1-4)GlcNAc(b1-3)Gal(b1-4)GlcNAc(b1-2)Man(a1-3)[Fuc(a1-2)Gal(b1-4)GlcNAc(b1-3)Gal(b1-4)GlcNAc(b1-2)Man(a1-6)]Man(b1-4)GlcNAc(b1-4)GlcNAc
# Procedure, shortened: as §1
# [3] = biological target: Fuc(a1-2)Gal(b1-4)GlcNAc(b1-3)GalNAc
# Procedure, shortened: as §1
# [4] = biological target: Fuc(a1-2)Gal(b1-4)[Fuc(a1-3)]GlcNAc(b1-2)[Fuc(a1-2)Gal(b1-4)[Fuc(a1-3)]GlcNAc(b1-4)]Man(a1-3)[Fuc(a1-2)Gal(b1-4)[Fuc(a1-3)]GlcNAc(b1-2)Man(a1-6)]Man(b1-4)GlcNAc(b1-4)GlcNAc
# Procedure, shortened: as §1
# [5] = biological target: Fuc(a1-2)Gal(b1-4)[Fuc(a1-3)]GlcNAc(b1-3)Gal(b1-4)[Fuc(a1-3)]GlcNAc(b1-3)Gal(b1-4)[Fuc(a1-3)]GlcNAc
# Procedure, shortened: as §1
# [6] = biological target: Fuc(a1-2)Gal6S(b1-4)Glc6S
# Procedure, shortened: as §1
# [7] = biological target: Fuc(a1-2)[Gal(a1-3)]Gal(b1-4)GlcNAc(b1-2)Man(a1-3)[Fuc(a1-2)[Gal(a1-3)]Gal(b1-4)GlcNAc(b1-2)Man(a1-6)]Man(b1-4)GlcNAc(b1-4)[Fuc(a1-6)]GlcNAc
# Procedure, shortened: as §1
# [8] = biological target: Gal(a1-3)Gal(b1-4)GlcNAc(b1-2)Man
# Procedure, shortened: as §1
# [9] = biological target: Gal(b1-3)GalNAc(a1-3)[Fuc(a1-2)]Gal(b1-4)GlcNAc
# Procedure, shortened: as §1
# Gal(b1-3)GalNAc(b1-3)Gal = biological target: Gal(b1-3)GalNAc(b1-3)Gal
# Procedure, shortened: as §1
# Gal(b1-3)GlcNAc = biological target: Gal(b1-3)GlcNAc
# Procedure, shortened: as §1
# [10] = biological target: Gal(b1-3)GlcNAc(b1-2)Man(a1-3)[GlcNAc(b1-4)][Gal(b1-3)GlcNAc(b1-2)Man(a1-6)]Man(b1-4)GlcNAc(b1-4)GlcNAc
# Procedure, shortened: as §1
# [11] = biological target: Gal(b1-3)[GlcNAc(b1-6)]GalNAc
# Procedure, shortened: as §1
# [12] = biological target: Gal(b1-4)GlcNAc(b1-2)Man(a1-3)[Gal(b1-4)GlcNAc(b1-2)Man(a1-6)][GlcNAc(b1-4)]Man(b1-4)GlcNAc(b1-4)[Fuc(a1-6)]GlcNAc
# Procedure, shortened: as §1
# [13] = biological target: Gal(b1-4)GlcNAc(b1-2)Man(a1-3)[Man(a1-6)]Man(b1-4)GlcNAc(b1-4)GlcNAc
# Procedure, shortened: as §1
# [14] = biological target: Gal(b1-4)GlcNAc(b1-3)Gal(b1-4)GlcNAc(b1-2)Man(a1-3)[Gal(b1-4)GlcNAc(b1-3)Gal(b1-4)GlcNAc(b1-2)Man(a1-6)]Man(b1-4)GlcNAc(b1-4)GlcNAc
# Procedure, shortened: as §1
# Gal(b1-6)Gal = biological target: Gal(b1-6)Gal
# Procedure, shortened: as §1
# [15] = biological target: Gal3S(b1-3)[Fuc(a1-4)]GlcNAc
# Procedure, shortened: as §1
# [16] = biological target: Gal3S(b1-4)[Fuc(a1-3)]GlcNAc
# Procedure, shortened: as §1
# Gal6S(b1-3)GlcNAc = biological target: Gal6S(b1-3)GlcNAc
# Procedure, shortened: as §1
# GalNAc4S6S(b1-4)GlcNAc = biological target: GalNAc4S6S(b1-4)GlcNAc
# Procedure, shortened: as §1
# GlcA(b1-6)Gal = biological target: GlcA(b1-6)Gal
# Procedure, shortened: as §1
# [17] = biological target: GlcNAc(a1-4)Gal(b1-4)GlcNAc
# Procedure, shortened: as §1
# [18] = biological target: GlcNAc(b1-2)Man(a1-3)[GlcNAc(b1-4)][GlcNAc(b1-2)Man(a1-6)]Man(b1-4)GlcNAc(b1-4)GlcNAc
# Procedure, shortened: as §1
# [19] = biological target: GlcNAc(b1-2)[GlcNAc(b1-4)]Man(a1-3)[GlcNAc(b1-2)Man(a1-6)]Man(b1-4)GlcNAc(b1-4)GlcNAc
# Procedure, shortened: as §1
# [20] = biological target: GlcNAc(b1-2)[GlcNAc(b1-4)]Man(a1-3)[GlcNAc(b1-4)][GlcNAc(b1-2)[GlcNAc(b1-6)]Man(a1-6)]Man(b1-4)GlcNAc(b1-4)GlcNAc
# Procedure, shortened: as §1
# GlcNAc(b1-3)Fuc = biological target: GlcNAc(b1-3)Fuc
# Procedure, shortened: as §1
# [21] = biological target: GlcNAc(b1-3)Gal(b1-3)GalNAc
# Procedure, shortened: as §1
# [22] = biological target: GlcNAc(b1-3)Gal(b1-4)GlcNAc(b1-3)Gal(b1-4)GlcNAc(b1-2)Man(a1-3)[GlcNAc(b1-3)Gal(b1-4)GlcNAc(b1-3)Gal(b1-4)GlcNAc(b1-2)Man(a1-6)]Man(b1-4)GlcNAc(b1-4)GlcNAc
# Procedure, shortened: as §1
# [23] = biological target: GlcNAc(b1-3)Gal(b1-4)GlcNAc(b1-3)Gal(b1-4)GlcNAc(b1-2)[GlcNAc(b1-3)Gal(b1-4)GlcNAc(b1-3)Gal(b1-4)GlcNAc(b1-6)]Man(a1-6)[GlcNAc(b1-3)Gal(b1-4)GlcNAc(b1-3)Gal(b1-4)GlcNAc(b1-2)Man(a1-3)]Man(b1-4)GlcNAc(b1-4)[Fuc(a1-6)]GlcNAc
# Procedure, shortened: as §1
# [24] = biological target: GlcNAc(b1-4)GlcNAc(b1-4)GlcNAc(b1-4)GlcNAc(b1-4)GlcNAc
# Procedure, shortened: as §1
# [25] = biological target: GlcNAc(b1-6)Gal(b1-4)GlcNAc
# Procedure, shortened: as §1
# [26] = biological target: Man(a1-2)Man(a1-3)[Man(a1-6)]Man(a1-6)[Man(a1-2)Man(a1-3)]Man(b1-4)GlcNAc(b1-4)GlcNAc
# Procedure, shortened: as §1
# [27] = biological target: Neu5Ac(a2-3)Gal(b1-3)GalNAc(b1-4)[Neu5Ac(a2-8)Neu5Ac(a2-3)]Gal(b1-4)Glc
# Procedure, shortened: as §1
# [28] = biological target: Neu5Ac(a2-3)Gal(b1-3)GlcNAc(b1-2)Man(a1-3)[Neu5Ac(a2-3)Gal(b1-3)GlcNAc(b1-2)Man(a1-6)]Man(b1-4)GlcNAc(b1-4)GlcNAc
# Procedure, shortened: as §1
# [29] = biological target: Neu5Ac(a2-3)Gal(b1-4)GlcNAc(b1-2)Man(a1-3)[Neu5Ac(a2-3)Gal(b1-4)GlcNAc(b1-2)Man(a1-6)]Man(b1-4)GlcNAc(b1-4)GlcNAc
# Procedure, shortened: as §1
# [30] = biological target: Neu5Ac(a2-3)Gal(b1-4)GlcNAc(b1-3)Gal(b1-4)[Fuc(a1-3)]GlcNAc
# Procedure, shortened: as §1
# [31] = biological target: Neu5Ac(a2-3)Gal(b1-4)[Fuc(a1-3)]GlcNAc
# Procedure, shortened: as §1
# [32] = biological target: Neu5Ac(a2-3)Gal(b1-4)[Fuc(a1-3)]GlcNAc(b1-3)Gal
# Procedure, shortened: as §1
# [33] = biological target: Neu5Ac(a2-6)Gal(b1-4)GlcNAc(b1-2)Man(a1-3)[Neu5Ac(a2-6)Gal(b1-4)GlcNAc(b1-2)Man(a1-6)]Man(b1-4)GlcNAc(b1-4)[Fuc(a1-6)]GlcNAc
# Procedure, shortened: as §1
# [34] = biological target: Neu5Ac(a2-6)Gal(b1-4)GlcNAc(b1-2)[Neu5Ac(a2-6)Gal(b1-4)GlcNAc(b1-4)]Man(a1-3)[GlcNAc(b1-4)][Neu5Ac(a2-6)Gal(b1-4)GlcNAc(b1-4)Man(a1-6)]Man(b1-4)GlcNAc(b1-4)GlcNAc
# Procedure, shortened: as §1
# [35] = biological target: Neu5Ac(a2-6)GlcNAc(b1-4)GlcNAc
# Procedure, shortened: as §1
# [36] = biological target: Neu5Ac(a2-8)Neu5Ac(a2-3)[GalNAc(b1-4)]Gal(b1-4)Glc
# Procedure, shortened: as §1
# [37] = biological target: Neu5Ac(a2-8)Neu5Gc(a2-3)Gal(b1-4)GlcNAc
# Procedure, shortened: as §1
# [38] = biological target: Neu5Ac9Ac(a2-6)Gal(b1-4)GlcNAc
# Procedure, shortened: as §1
# [39] = biological target: Neu5Gc(a2-3)Gal(b1-4)GlcNAc
# Procedure, shortened: as §1
# [40] = biological target: Neu5Gc(b2-6)Gal(b1-4)GlcNAc
# Procedure, shortened: as §1
binder,measurement,setting,value
B1,glycan array binding signal (z-score),[1],2.61
same,glycan array binding signal (z-score),[2],-0.248
same,glycan array binding signal (z-score),[3],0.108
same,glycan array binding signal (z-score),[4],4.52
same,glycan array binding signal (z-score),[5],-0.71
same,glycan array binding signal (z-score),[6],0.515
same,glycan array binding signal (z-score),[7],-1.39
same,glycan array binding signal (z-score),[8],-0.596
same,glycan array binding signal (z-score),[9],-1.73
same,glycan array binding signal (z-score),Gal(b1-3)GalNAc(b1-3)Gal,-0.932
same,glycan array binding signal (z-score),Gal(b1-3)GlcNAc,0.236
same,glycan array binding signal (z-score),[10],3.09
same,glycan array binding signal (z-score),[11],-0.308
same,glycan array binding signal (z-score),[12],-0.077
same,glycan array binding signal (z-score),[13],5.18
same,glycan array binding signal (z-score),[14],2.58
same,glycan array binding signal (z-score),Gal(b1-6)Gal,0.805
same,glycan array binding signal (z-score),[15],-0.32
same,glycan array binding signal (z-score),[16],-0.324
same,glycan array binding signal (z-score),Gal6S(b1-3)GlcNAc,-0.599
same,glycan array binding signal (z-score),GalNAc4S6S(b1-4)GlcNAc,-0.245
same,glycan array binding signal (z-score),GlcA(b1-6)Gal,2.83
same,glycan array binding signal (z-score),[17],-0.454
same,glycan array binding signal (z-score),[18],-0.821
same,glycan array binding signal (z-score),[19],1.11
same,glycan array binding signal (z-score),[20],-0.289
same,glycan array binding signal (z-score),GlcNAc(b1-3)Fuc,-0.235
same,glycan array binding signal (z-score),[21],-0.447
same,glycan array binding signal (z-score),[22],2.6
same,glycan array binding signal (z-score),[23],2.84
same,glycan array binding signal (z-score),[24],-0.476
same,glycan array binding signal (z-score),[25],0.133
same,glycan array binding signal (z-score),[26],0.494
same,glycan array binding signal (z-score),[27],-0.869
same,glycan array binding signal (z-score),[28],6.23
same,glycan array binding signal (z-score),[29],0.306
same,glycan array binding signal (z-score),[30],-0.998
same,glycan array binding signal (z-score),[31],-1.44
same,glycan array binding signal (z-score),[32],-0.162
same,glycan array binding signal (z-score),[33],2.81
same,glycan array binding signal (z-score),[34],0.093
same,glycan array binding signal (z-score),[35],1.36
same,glycan array binding signal (z-score),[36],-0.759
same,glycan array binding signal (z-score),[37],-1.02
same,glycan array binding signal (z-score),[38],1.65
same,glycan array binding signal (z-score),[39],3.09
same,glycan array binding signal (z-score),[40],-0.76
